Our source for the inhibition values is PubChem BioAssay AID1903 (Southern Research Specialized Biocontainment Screening …, 2009).

The term inhibition denotes the drop in the measured response relative to a control, in per cent.

Screen size: about 310,000 compounds; about 1,200 (0.39%) were called active. The rule behind the calls is not given here. These entries were drawn from the full list. Potency and affinity values are given separately.

For the assay, the target named is Large T antigen (Simian virus 40) (UniProt P03070). Nature of the assay: TAg ATPase/helicase activity blockers – biochemical (AID 1903). Conditions: SV40 large T antigen ATPase/helicase inhibition assay; at 20 µM; hits give high values.
Large T antigen (Simian virus 40), sequence (P03070 whole entry, looked up): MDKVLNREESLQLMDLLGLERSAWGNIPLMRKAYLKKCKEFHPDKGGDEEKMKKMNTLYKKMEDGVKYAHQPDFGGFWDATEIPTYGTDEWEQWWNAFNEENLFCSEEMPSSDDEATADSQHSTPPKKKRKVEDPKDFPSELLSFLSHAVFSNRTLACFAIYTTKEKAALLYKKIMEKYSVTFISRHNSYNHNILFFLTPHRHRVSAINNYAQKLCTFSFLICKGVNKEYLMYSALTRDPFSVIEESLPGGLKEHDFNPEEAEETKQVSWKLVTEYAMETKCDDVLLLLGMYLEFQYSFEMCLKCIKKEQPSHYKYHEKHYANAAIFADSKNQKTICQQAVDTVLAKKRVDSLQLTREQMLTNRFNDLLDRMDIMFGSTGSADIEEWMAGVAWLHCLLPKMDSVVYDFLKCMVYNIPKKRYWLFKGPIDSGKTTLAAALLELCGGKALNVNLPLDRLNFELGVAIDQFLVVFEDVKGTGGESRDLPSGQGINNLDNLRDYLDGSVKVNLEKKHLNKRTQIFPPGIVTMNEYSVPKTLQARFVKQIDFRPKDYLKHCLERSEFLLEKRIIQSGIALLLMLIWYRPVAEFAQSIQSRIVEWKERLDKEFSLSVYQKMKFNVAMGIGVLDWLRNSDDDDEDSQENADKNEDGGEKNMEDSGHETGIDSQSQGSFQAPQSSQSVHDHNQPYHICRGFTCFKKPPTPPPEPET
Take `CCOP(=O)(O)c1ccccc1OCCOCCOc1ccccc1P(=O)(O)OCC`: the inhibition is -4.92% (inactive).

As to `COc1ccc(Cl)cc1Nc1nc(-c2sc(NC(=O)c3ccccc3)nc2C)cs1`, the inhibition was 2.67% (inactive).

Regarding `CCOC(=O)Cn1c(=NC(=O)C(C)C)sc2c(C)cc(C)cc21`, the inhibition was 14% (inactive).

`CCCc1nnc(NC(=O)CCC(=O)N2CCCCC2CC)s1` (stereo not given): the inhibition is 6.09% (inactive).

Take `CC(NC(=O)/C(C#N)=C/c1ccc(C(=O)O)cc1)c1ccccc1` (stereo not given): the inhibition was 2.43% (inactive).

With `N#C/C(=C\c1ccc(O)c(O)c1)C(=O)NCCCc1ccccc1`, the inhibition is 37.7% (inactive).

As to `COc1cc(/C=C(\C#N)C(=O)NCCc2ccccc2)cc(OC)c1O`, the inhibition is 23.4% (inactive).

For the compound `COc1ccc(/C=C(\C#N)C(=O)NC(C)c2ccccc2)cc1O` (stereo not given), the inhibition is 4.31% (inactive).

Consider `COc1cc(/C=C(\C#N)C(=O)N2CCc3ccccc32)ccc1O`, for which the inhibition was 57% (inactive).

Take `O=C1NC(=S)N/C1=C\c1ccccc1OCc1ccc(C(=O)O)cc1`: the inhibition is 11.5% (inactive).

In the case of `O=C(C(=O)N1CCCc2ccccc21)N1CCCc2ccccc21`, the inhibition was -4.81% (inactive).

With `CN1C(=O)S/C(=C\c2ccccc2OCc2ccc(C(=O)O)cc2)C1=O`, the inhibition was 10.5% (inactive).

For the compound `Cc1nnc(NC(=O)CSc2n[nH]c(-c3ccccc3)n2)s1`, the inhibition was -0.77% (inactive).

Turning to `O=C(CC(C(=O)N1CCc2ccccc21)n1ccnc1)NCC1CCCO1` (stereo not given), the inhibition was 2.93% (inactive).

As to `COc1ccccc1N(C)S(=O)(=O)c1ccc(C(=O)OCC(=O)NCC(F)(F)F)cc1`, the inhibition is 21.8% (inactive).

Consider `COc1ccc(OCCCC(=O)OCC(=O)NNC(=O)c2ccc([N+](=O)[O-])cc2)cc1`, for which the inhibition was 11.8% (inactive).

Consider `COc1ccc2c(=O)c(N3C(=O)c4ccccc4C3=O)c(C)oc2c1`, for which the inhibition was 0.21% (inactive).

As to `COc1ccc(C)cc1NC(=O)Nc1ccc2c(c1)CCC2`, the inhibition is -11.4% (inactive).

As for `N#C/C(=C/c1ccc(O)c([N+](=O)[O-])c1)C(=O)Nc1ccccc1`, the inhibition was 6.93% (inactive).

Consider `COc1cc(/C=C(/C#N)C(=O)Nc2ccccc2)c(Br)cc1OCc1ccc(C(=O)O)cc1`, for which the inhibition is 12.2% (inactive).

As for `N#C/C(=C/c1ccc(C(=O)O)cc1)C(=O)Nc1ccccc1`, the inhibition is 2.52% (inactive).

With `COC(=O)c1ccc(COc2ccccc2/C=C(\C#N)C(=O)Nc2ccc(C)cc2)cc1`, the inhibition was 3.16% (inactive).

Consider `CCOC(=O)Cc1csc(NC(=O)CCCN2C(=O)c3ccccc3C2=O)n1`, for which the inhibition is 1.05% (inactive).

For the compound `Cc1[nH]c2ccccc2c1C(Nc1nccs1)c1ccncc1` (stereo not given), the inhibition is 0.2% (inactive).

Take `CCOc1ccc(NC(=O)CCn2c(=O)[nH]c3ccsc3c2=O)cc1`: the inhibition is 9.67% (inactive).

As to `Cc1ccc(S(=O)(=O)N(C)C)cc1NC(=O)CSc1nc2ccccc2c(=O)n1CC1CCCO1` (stereo not given), the inhibition is 23.7% (inactive).

As for `O=C(Nc1ncccn1)C1=C(O)c2ccccc2S(=O)(=O)N1Cc1ccccc1`, the inhibition was 2.54% (inactive).

For `Cc1cc(Cl)c(S(=O)(=O)NC2CCCCC2)cc1OCC(=O)Nc1nncs1`, the inhibition was 1.03% (inactive).

`Cc1ccc(NC(=O)CCNS(=O)(=O)c2ccc3c(c2)CCC(=O)N3)c(Br)c1`: the inhibition is 3.77% (inactive).

Take `Cc1ccccc1NC(=O)CCNS(=O)(=O)c1ccc2c(c1)CCC(=O)N2`: the inhibition is 5.35% (inactive).

On to `CC(C)(C)n1nc2c(c1NC(=O)Cc1cccc3ccccc13)CS(=O)(=O)C2`, for which the inhibition is 2.22% (inactive).

Turning to `Brc1cccc(Cn2c(-c3cncs3)nc3ccccc32)c1`, the inhibition was 12% (inactive).

On to `CC(=O)c1cccc(NC(=O)COC(=O)COc2ccccc2C)c1`, for which the inhibition was 2.51% (inactive).

With `COc1cc2ccc(=O)oc2cc1O`, the inhibition was 2.12% (inactive).

In the case of `CC(C)c1cc2cc3ccc(=O)oc3cc2o1`, the inhibition is 4.47% (inactive).

On to `O=C1CCCc2[nH]nc(-c3cccnc3)c21`, for which the inhibition was 12% (inactive).

For the compound `Cc1c(Br)c(=O)oc2c(Br)c(O)ccc12`, the inhibition was 23.7% (inactive).

As to `Cc1c(C)c2cc(Cl)c(O)c(CN(C)C)c2oc1=O`, the inhibition is 6.8% (inactive).

Regarding `C/C(=N\N=C\c1ccccc1F)c1nnn(-c2nonc2N)c1C`, the inhibition was -1.72% (inactive).

`O=C(NCc1ccc(Cl)cc1)c1cnn2ccccc12`: the inhibition was 3.57% (inactive).

On to `O=C(Nc1ccccc1)N1CCOCC1`, for which the inhibition is 12.8% (inactive).

On to `O=C(O)C1CCCCC1C(=O)Nc1ccc(-c2ccccc2)cc1` (stereo not given), for which the inhibition is -3.79% (inactive).

On to `O=C(Nc1ccccc1)Nc1ccc(Nc2ccccc2)cc1`, for which the inhibition is 25.8% (inactive).

For the compound `CCC(=O)Nc1ccc(Nc2ccccc2)cc1`, the inhibition is 33.2% (inactive).

Regarding `O=C(Nc1ccc(F)cc1)N1CCOCC1`, the inhibition is 0.68% (inactive).

As to `O=C(Nc1ccc(Nc2ccccc2)cc1)c1ccccc1`, the inhibition was 16.9% (inactive).

Consider `CC(=O)Nc1ccc(Nc2ccccc2)cc1`, for which the inhibition was 23.7% (inactive).

As for `O=C(O)C1CCCCC1C(=O)Nc1ccccc1Nc1ccccc1` (stereo not given), the inhibition was 20.9% (inactive).

On to `CC(=O)COc1ccc2c(c1C)O/C(=C\c1ccco1)C2=O`, for which the inhibition is 35.5% (inactive).

With `CCN1C(=O)CC(c2ccc(OC(C)C)cc2)C1=O` (stereo not given), the inhibition is -0.45% (inactive).

For `CC[C@H](C)[C@H](NC(N)=O)C(=O)Nc1ccc(NC(C)=O)cc1`, the inhibition was 9.4% (inactive).

Consider `CCOC(=O)c1cnc(N)nc1C(F)(F)F`, for which the inhibition was -4.94% (inactive).

In the case of `O=C(COC(=O)c1ccc2c(c1)OCCO2)Nc1cc(S(=O)(=O)N2CCOCC2)ccc1Cl`, the inhibition was 12.3% (inactive).

With `COCCn1c(N2CCCC2)nc2c1c(=O)[nH]c(=O)n2C`, the inhibition was 5.19% (inactive).

For the compound `Cc1ccc(-c2nnc(CCC(=O)N(C)Cc3nccs3)o2)s1`, the inhibition is -8.55% (inactive).

For `Nc1ccc(S(=O)(=O)c2ccc(N)c(N)c2)cc1`, the inhibition was 20.9% (inactive).

Consider `Nc1cccc(S(=O)(=O)c2ccc(N)c(N)c2)c1`, for which the inhibition is 25.5% (inactive).

As to `O=C(c1cnn2c(C(F)F)cc(-c3ccccc3)nc12)N1CCCCC1c1cccnc1` (stereo not given), the inhibition is 1.99% (inactive).

As for `COc1ccc(NC(=O)c2ccc3c(c2)NC(=O)CO3)cc1OC`, the inhibition is -1.26% (inactive).

For the compound `Cc1ccccc1S(=O)(=O)Cc1ccc(C(=O)NC2CC2)o1`, the inhibition was 11.4% (inactive).

Regarding `CCC1=NN2C(=N)/C(=C/c3ccc(OS(=O)(=O)c4ccc(C)cc4)c(OC)c3)C(=O)N=C2S1`, the inhibition is 15.3% (inactive).

For `CCC1=NN2C(=N)/C(=C\c3ccc(OCCOc4ccccc4)c(OC)c3)C(=O)N=C2S1`, the inhibition was 10.4% (inactive).

On to `CCOc1cc(/C=C2/C(=N)N3N=C(CC)SC3=NC2=O)ccc1OC(=O)c1ccco1`, for which the inhibition is 1.88% (inactive).

Take `COc1cc(/C=C2\C(=N)N3N=C(S(C)(=O)=O)SC3=NC2=O)ccc1OS(=O)(=O)c1ccccc1`: the inhibition is 26.3% (inactive).

In the case of `COc1cc(/C=C2\SC(c3ccc(C)cc3)=NC2=O)ccc1O`, the inhibition is 23.4% (inactive).

For `COc1cc(/C=C2/C(=N)N3N=C(C)SC3=NC2=O)ccc1OS(=O)(=O)c1ccc(C)cc1`, the inhibition was 3.08% (inactive).

On to `CC(CCc1ccccc1)C(=O)NO` (stereo not given), for which the inhibition was -1.59% (inactive).

Take `Cc1cc(NC(=O)c2cccc(S(=O)(=O)Nc3cccc(C(=O)O)c3)c2)no1`: the inhibition is 12.5% (inactive).

Consider `CCOc1ccc(N2C(=O)CC(N3CCN(C(=O)CN4CCCC4)CC3)C2=O)cc1` (stereo not given), for which the inhibition is 15.8% (inactive).

For `CN(C)CCN(C(=O)c1ccc(S(=O)(=O)N(C)C)cc1)c1nc2cc3c(cc2s1)OCCO3`, the inhibition is 3.41% (inactive).

In the case of `Cc1cccc(C(=O)N[C@H](C(=O)NCCc2ccc(S(N)(=O)=O)cc2)C(C)C)c1`, the inhibition was 9.44% (inactive).

On to `CCCC(c1nnnn1CS(=O)(=O)c1ccc(C)cc1)N1CCC(C(N)=O)CC1` (stereo not given), for which the inhibition was 1.94% (inactive).

In the case of `CCOc1ccc(NC(=O)CCn2ccnc2)cc1`, the inhibition is 2.19% (inactive).

Turning to `O=C(CCCCCN1C(=O)c2ccccc2C1=O)NCCc1nc2ccccc2[nH]1`, the inhibition is 5.03% (inactive).

Consider `COc1ccc(Nc2nc(N3CCN(S(=O)(=O)N(C)C)CC3)nc3ccccc23)cc1`, for which the inhibition was 6.91% (inactive).

Regarding `COc1ccc(-c2nc(-c3cccs3)c(-c3cccs3)[nH]2)cc1OC`, the inhibition is 8.77% (inactive).

As to `Clc1nccnc1N/N=C/c1ccc(Br)cc1`, the inhibition is 0.07% (inactive).

For the compound `Oc1ccccc1/C=N/Nc1nccnc1Cl`, the inhibition was 0.02% (inactive).

As to `Fc1ccc(/C=N/Nc2nccnc2Cl)cc1`, the inhibition is 8.81% (inactive).

Regarding `Oc1ccc(/C=N/Nc2cccc(Cl)n2)c(O)c1`, the inhibition was 21.8% (inactive).

On to `Oc1ccc(/C=N/Nc2ccnc3cc(Cl)ccc23)c(O)c1`, for which the inhibition was 8.76% (inactive).

On to `COc1ccc(/C=N/Nc2nccnc2Cl)c(OC)c1`, for which the inhibition was 5.32% (inactive).

Consider `Cc1cc(C)c(C)c(S(=O)(=O)N2CCSCC2)c1C`, for which the inhibition is 8.62% (inactive).

`N#Cc1c(NC(=O)COC(=O)c2ccc(F)cc2)sc2c1CCC2`: the inhibition was 1.58% (inactive).

With `O=C(CSc1nc2c(cnn2-c2ccccc2)c(=O)[nH]1)N1CCCCC1`, the inhibition was 24.9% (inactive).

In the case of `COc1ccc(/C=C(\NC(=O)c2ccc(OC)cc2)C(=O)NC(CCSC)C(=O)O)cc1` (stereo not given), the inhibition was 9.06% (inactive).

With `O=C(Nc1ccccc1)C1CCN(S(=O)(=O)c2ccc3c(c2)OCCO3)CC1`, the inhibition was 20.4% (inactive).

Consider `NC(=O)CSc1nnc2ccc(-c3ccco3)nn12`, for which the inhibition is 16.6% (inactive).

In the case of `CCCCn1c(SCC(N)=O)nnc1-c1ccco1`, the inhibition is 8.33% (inactive).

In the case of `Cc1cc(C)c(C(=O)COc2cccnc2[N+](=O)[O-])cc1C`, the inhibition is -4.61% (inactive).

For the compound `O=C(COc1cccnc1[N+](=O)[O-])c1c[nH]c2ccccc12`, the inhibition was 21.6% (inactive).

Take `COc1ccc(C2OCC3(O)C(c4ccc(OC)c(OC)c4)OCC23)cc1OC` (stereo not given): the inhibition is 4.9% (inactive).

For the compound `CN(C)c1ccc(/C=N/NS(=O)(=O)c2ccc(Br)cc2)cc1`, the inhibition was 24.5% (inactive).

Take `CCN(CC)c1ccc(/C=N/NS(=O)(=O)c2cccc([N+](=O)[O-])c2)cc1`: the inhibition is 10.4% (inactive).

In the case of `O=[N+]([O-])c1cccc(/C=N/NS(=O)(=O)c2ccccc2)c1`, the inhibition is 9.33% (inactive).

With `Cc1ccc(S(=O)(=O)N/N=C/c2ccccc2O)cc1[N+](=O)[O-]`, the inhibition was 12.5% (inactive).

Regarding `C/C(=N\NS(=O)(=O)c1ccc([N+](=O)[O-])cc1)c1c[nH]c2ccccc12`, the inhibition is 34% (inactive).

For `C/C(=N/NS(=O)(=O)c1ccccc1)c1c[nH]c2ccccc12`, the inhibition was 31.3% (inactive).

`COc1cc(/C=N/NS(=O)(=O)c2ccc(C)c([N+](=O)[O-])c2)cc([N+](=O)[O-])c1O`: the inhibition was 24.7% (inactive).

`COc1ccc(/C=N/NS(=O)(=O)c2ccccc2)cc1OC`: the inhibition was 13.2% (inactive).
